Source: PubChem BioAssay (National Center for Advancing Translational Sciences (NCATS))
KB-V1 cytotox: KB-V1 MDR subline cytotoxicity. Potency, µM (titrated, usually from 46.1 µM), actives largely listed as cytotoxic. KB-V1 MDR cells viability, CellTiter-Glo, 72 h. 400,000 tested, 3.4% active; further: potency means the concentration at half of the fitted maximal effect; on the % scale 0 is the no-effect control and ±100 the full control effect; nearly all actives have a fitted effect of over 60% in size
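KB-V1, DMEM (no phenol red) + 10% FBS; cpd pin-transferred, titration series; 72 h, 37 degrees C; CellTiter-Glo, luminescence. Data normalized, curve-fit.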
MCF10A rerep: DNA re-replication induction in MCF 10a cells. AID 624296. 350,000 tested, 2.9% active. MCF 10A DNA re-replication, Hoechst nuclear intensity, 48 h. Potency, µM (titrated, usually from 46.1 µM), for inactives: at the highest dose activity, positive = re-replication, most hits filed as activators; further: potency means the concentration at half of the fitted maximal effect; % of control where 0% means no effect; nearly all actives have a fitted effect of over 50% in size
SW480 rereplic: induces DNA re-replication in SW480 colon adenocarcinoma cells. Potency, µM (series often up to 46.1 µM), for inactives: at the highest dose re-replication activation, most hits filed as activators. SW480 DNA re-replication, Hoechst DNA content imaging, 48 h. 340,000 tested, 1.8% active; further: potency means the concentration at half of the fitted maximal effect; % of control where 0% means no effect; nearly all actives have a fitted effect of over 55% in size
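Image-based read-out: total Hoechst fluorescence of nuclei (405 nm excitation, 500-530 nm emission), with hits raising the fraction of high-intensity nuclei. SW480 colon cells incubated 48 hr with compounds at 37 C.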
KB-3-1 cytotox: KB-3-1 parental cell cytotoxicity; AID 1347075; KB-3-1 viability, CellTiter-Glo ATP luminescence, 72 h; Potency, µM (doses to about 46.1 µM), usual class: cytotoxic; 400,000 tested, 1.4% active; further: potency means the concentration at half of the fitted maximal effect; on the % scale 0 is the no-effect control and ±100 the full control effect; nearly all actives have a fitted effect of over 60% in size
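Cytotoxicity in the drug-sensitive parental line KB-3-1 was scored as loss of CellTiter-Glo luminescence following 72 h incubation with compound. Values come from curve fitting of normalized concentration-response data.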
KCNH2 3.1 inh: inhibitors of human KCNH2 3.1 potassium channel isoform. U2OS KCNH2 3.1, thallium flux FluxOr; active compounds read low. activity change, % (tested at about 1.8 µM). 340,000 tested, 0.95% active. AID 720553;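 active means maximum activity change below -70%; inconclusive means maximum activity change from -70% to -50%; inactive means maximum activity change above -50%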;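 further: thallium influx rate constant from kinetic fluorescence after stimulation buffer; on the % scale 0 is the no-effect control and ±100 the full control effect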
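Thallium flux via FluxOr fluorescence (Red40 quencher, 45 min loading) in U2OS cells virally expressing the KCNH2 3.1 isoform (1.77 x 10^8 /mL virus, overnight at 37 C). Rate constants from 2-min kinetic reads post-stimulation, normalised to positive and negative controls.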
hERG WT inh: KCNH2 (human, wildtype) channel inhibition. Q12809. U2OS, BacMam KCNH2, thallium flux FluxOr; active compounds read low. activity change, % at 1.84 µM. 340,000 tested, 0.37% active;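 active means maximum activity change below -70%; inconclusive means maximum activity change between -70% and -50%; inactive means maximum activity change above -50%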; further: on the % scale 0 is the no-effect control and ±100 the full control effect
Target sequence (Q12809 whole entry, looked up): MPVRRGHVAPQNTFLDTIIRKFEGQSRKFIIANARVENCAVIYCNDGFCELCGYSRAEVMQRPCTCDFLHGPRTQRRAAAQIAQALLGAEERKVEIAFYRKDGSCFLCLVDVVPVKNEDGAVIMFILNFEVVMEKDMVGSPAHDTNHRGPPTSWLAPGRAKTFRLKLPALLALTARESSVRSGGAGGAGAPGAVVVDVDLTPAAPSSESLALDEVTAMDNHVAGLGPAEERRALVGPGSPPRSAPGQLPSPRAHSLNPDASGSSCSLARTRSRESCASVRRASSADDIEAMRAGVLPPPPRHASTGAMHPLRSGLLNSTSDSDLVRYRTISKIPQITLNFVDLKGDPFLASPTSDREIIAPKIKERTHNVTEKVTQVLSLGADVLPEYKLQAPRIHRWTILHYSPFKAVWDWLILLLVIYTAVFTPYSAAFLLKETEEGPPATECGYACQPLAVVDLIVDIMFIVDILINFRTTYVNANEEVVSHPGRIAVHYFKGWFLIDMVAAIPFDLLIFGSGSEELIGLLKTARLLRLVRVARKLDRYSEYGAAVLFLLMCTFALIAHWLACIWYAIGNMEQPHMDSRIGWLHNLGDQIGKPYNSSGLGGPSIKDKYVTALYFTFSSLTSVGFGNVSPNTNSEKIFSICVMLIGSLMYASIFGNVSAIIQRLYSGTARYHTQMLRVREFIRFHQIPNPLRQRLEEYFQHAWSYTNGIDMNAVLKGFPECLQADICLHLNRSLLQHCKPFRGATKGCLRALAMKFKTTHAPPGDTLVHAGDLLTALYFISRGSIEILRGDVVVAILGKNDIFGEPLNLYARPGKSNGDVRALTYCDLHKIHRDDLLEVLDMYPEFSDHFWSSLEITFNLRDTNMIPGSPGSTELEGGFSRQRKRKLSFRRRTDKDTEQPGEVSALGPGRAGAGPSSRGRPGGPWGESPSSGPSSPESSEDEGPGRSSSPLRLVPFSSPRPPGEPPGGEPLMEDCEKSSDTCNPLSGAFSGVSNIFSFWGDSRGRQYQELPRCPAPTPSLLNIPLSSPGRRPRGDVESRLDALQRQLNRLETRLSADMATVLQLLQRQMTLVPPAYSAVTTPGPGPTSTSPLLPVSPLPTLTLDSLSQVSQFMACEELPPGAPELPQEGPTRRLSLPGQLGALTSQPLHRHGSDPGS
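U2OS cells transduced with wild-type KCNH2 virus are loaded with FluxOr dye for 45 min, and thallium flux is measured in kinetic reads before and after stimulation buffer. Rate constants are normalized to DMSO controls.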
The depositor's hits bear a star; i = inactive; u = inconclusive; x = no result shown; [ ] = dose if it differs, or a comment. Hits are enriched below; roughly 7.6% of the tested compounds scored in any of these assays. Unless noted, the call rests on the fitted dose curve; in most records, active means well fitted curve in the direction sought with a large enough effect; inconclusive means small, poorly fitted or top-dose-only effect, or another doubt; inactive means no such curve, though single readings can be large; an effect the other way counts as inactive or inconclusive.

SMILES	KB-V1 cytotox	MCF10A rerep	SW480 rereplic	KB-3-1 cytotox	KCNH2 3.1 inh	hERG WT inh
C=C(C)CSc1nc(N)c2c(C)c(C)sc2n1	i	16.2%	18.4%	i	1.8	-12.1
COc1cccc(OCC(O)CN2CCN(c3ccc(F)cc3)CC2)c1 (stereo not drawn)	i	14.0%	-3.3%	i	-10.4	26.9
CC(=O)N1CCc2c(sc(NC(=O)C3CC3)c2-c2nc3ccccc3s2)C1	i	23.1µM*	u	u	6.1	-3.6
O=C(Nc1c2c(nn1-c1ccc(F)cc1)CS(=O)C2)c1ccc(S(=O)(=O)N2CCOCC2)cc1 (stereo not drawn)	i	-13.0%	-0.9%	i	12.7	2.2
Cn1c(N)c(C(=O)c2cc(-c3ccccn3)nc3ccccc23)c(=O)[nH]c1=O	i	0.8%	0.6%	i	-0.5	-101.2*
OC(CNCCc1ccc(C(F)(F)F)cc1)COc1ccc2ccccc2c1 (stereo not drawn)	u	5.8µM*	u	u	1.7	15.9
Cc1noc(C)c1C(=O)Nc1sc(C)c(-c2ccccc2)c1C#N	4.11µM*	7.3%	-0.7%	13µM*	-8.4	7.3
c1csc(C2CCCN2c2nc3nonc3nc2NC2CC2)n1 (stereo not drawn)	i	-3.5%	1.7%	i	1.9	-2.2
Cc1cc2oc(C(=O)NCc3ccccc3)cc(=O)c2cc1C	i	14.0%	8.2µM*	i	4.8	-11.9
COc1ccccc1COCC(O)CNCCc1ccc(C(F)(F)F)cc1 (stereo not drawn)	i	12.3%	u	i	-18.4	u
CN1C(=O)N(CC(=O)c2ccc3c(c2)OCO3)C(=O)C12CCCCC2	i	x	x	i	-4.5	-0.4
COc1ccccc1N(CC(=O)N/N=C/c1ccccc1C(=O)O)S(C)(=O)=O	i	3.3%	27.7%	i	-12.3	12.0
COCCn1nnnc1C(c1cc2cc(C)cc(C)c2[nH]c1=O)N1CCN(c2ccccc2F)CC1 (stereo not drawn)	23.1µM*	1.9%	0.9%	i	1.6	7.2
CC(C)(C)n1nnnc1C(c1cccs1)N(Cc1ccc(Cl)cc1)CC1CCCO1 (stereo not drawn)	i	u	11.3%	23.1µM*	-8.1	-6.2
CS(=O)(=O)c1ccc(C(=O)OCC(=O)N2CCN(CCC3CCCCC3)CC2)cc1[N+](=O)[O-]	23.1µM*	x	x	6.51µM*	x	x
CS(=O)(=O)c1ccc2nc(NC3(C(F)(F)F)N=C4SCCN4C3=O)sc2c1 (stereo not drawn)	i	u	19.2%	i	4.0	-85.0*
COc1ccc2nc(SCC(=O)N(C)C3CCCCC3)[nH]c2c1	20.6µM*	0.5%	2.0%	i	-1.9	-6.5
CN1CCc2c(sc3nc(SCC(N)=O)n(-c4ccc(Cl)cc4)c(=O)c23)C1	i	16.4µM*	u	i	12.7	-2.5
O=C1OCCN1C(=O)[C@H]1[C@H](c2ccc([N+](=O)[O-])cc2)C(c2cccc(Cl)c2)=NN1c1ccc(Br)cc1	i	-3.2%	-6.7%	i	x	-6.8
Cc1cccc(N2CCN(C(=O)c3ccc4[nH]c(C)c(C)c4c3)CC2)c1C	2.31µM*	2.31µM*	3.26µM*	25.9µM*	-5.0	0.4
Cc1nc(SCC(=O)NC2CCS(=O)(=O)C2)c2c3c(sc2n1)CCCC3 (stereo not drawn)	i	8.6%	-3.3%	i	24.6	-4.3
OCC1(CCCc2ccccc2)CCN(Cc2ccc(F)cc2)CC1	i	13.5%	9.6%	i	-9.5	4.9
Cc1ccc(C(=O)C2CCN(C(=S)NCCCOC(C)C)CC2)cc1	i	20.6%	14.6µM*	i	0.9	2.9
COc1ccc(NC(=O)c2oc3ccccc3c2NC(=O)c2cccc(F)c2)c(OC)c1	i	x	x	i	x	x
Cc1ccc(C)c(Nc2nc3nonc3nc2Nc2cccc(C)c2C)c1	u	x	x	20.6µM*	x	x
SMILES	KB-V1 cytotox	MCF10A rerep	SW480 rereplic	KB-3-1 cytotox	KCNH2 3.1 inh	hERG WT inh
Cc1c(C(=O)O)sc(S(=O)(=O)N2CCN(C(=O)Cc3ccccc3Cl)CC2)c1C(=O)O	i	0.9%	-4.2%	i	-0.2	2.5
Cc1ccc(S(=O)(=O)/N=C2\C=C(NS(=O)(=O)c3ccccc3)C(=O)c3ccccc32)c(C)c1	i	u	-7.9%	i	0.7	1.1
CC1NC(=O)c2cc3ccccc3cc2-n2c1nc1ccc(F)cc1c2=O (stereo not drawn)	i	x	x	i	u	2.4
Cc1ccccc1N(CC(=O)NCCSC1CCCCC1)S(=O)(=O)c1ccccc1	10.3µM*	20.1%	-2.0%	u	-1.5	-1.9
FC(F)(F)c1ccc(NCc2ccccn2)nc1	i	-8.2%	2.9%	i	9.8	-0.9
COc1ccccc1N1CC(C(=O)Nc2nnc(SC)s2)CC1=O (stereo not drawn)	i	-0.9%	0.4%	i	3.4	8.0
COc1cccc(CN(C)C(=O)c2cccc(OCc3ccccc3)c2)c1	u	10.2%	-0.9%	i	-9.3	-14.7
COc1ccc2c(c1)CCc1c(C(=O)N3CCOCC3)noc1-2	16.4µM*	6.7%	-2.2%	i	7.6	3.6
O=C(COc1ccc([N+](=O)[O-])cc1)Nn1cnnc1	i	3.3%	-6.7%	i	-4.9	2.5
O=S(=O)(Cc1cc(Cl)nc(-c2ccccc2)n1)c1ccccc1	i	20.6µM*	u	i	9.2	-10.9
O=C(OCc1cc(=O)n2nc(-c3cccs3)sc2n1)c1cccc(F)c1	i	x	x	i	x	x
Cc1cc(C(=O)N/N=C/c2ccc3c(c2)OCO3)c(C)n1-c1ccc(F)cc1	i	10.5%	-0.3%	i	-17.5	12.5
O=C(Nc1ccc(Cl)cc1)Nc1ccccc1NS(=O)(=O)c1cccs1	i	18.4µM*	-2.2%	i	x	20.3
CCc1cc(=O)oc2c3c(cc(OCC(=O)Nc4cccnc4)c12)OC(C)(C)CC3	16.4µM*	u	0.3%	i	-5.4	-1.6
N#C/C(=C\c1ccc(Cl)cc1)c1nc2ccccc2o1	i	u	u	i	-20.4	13.3
O=C(CCN1CCN(c2ccccc2)CC1)NNC(=O)c1cccc2ccccc12	18.4µM*	1.5%	-1.8%	i	-4.9	2.4
COc1ccc(NC(=O)C(c2ccccc2F)n2c(=O)c(-c3ccco3)nc3ccccc32)cc1 (stereo not drawn)	i	x	x	i	x	x
O=C(COc1ccc(Cl)cc1Cl)NN1C(=O)C2C3C=CC(C3)C2C1=O (stereo not drawn)	i	1.8%	18.0%	i	-1.6	-2.8
COc1ccc(CN(C)C(=O)COc2cccc(-n3cnnn3)c2)cc1OC	i	-0.4%	-3.3%	i	9.6	-6.4
COc1ccc(CC2(CO)CCN(C(C)Cc3ccc(Cl)cc3)CC2)cc1 (stereo not drawn)	i	25.1%	25.1%	i	-93.4*	-93.2*
C=C(C(=O)c1ccccc1)C(C)C(=C)C(=O)c1ccccc1	3.26µM*	2.91µM*	7.31µM*	u	-6.6	-1.3
CCOc1ccc(C(c2c(NC(=O)c3ccccc3)sc(C)c2C)N2CCN(CCO)CC2)cc1 (stereo not drawn)	u	u	3.66µM*	u	-27.1	-0.6
CC1(C)CC(=O)C(C=Nc2ccc(Cl)cn2)=C(O)C1	i	-3.9%	-8.4%	i	10.8	-0.9
